Source: PubChem (several laboratories)
CYP2C9 activ – human CYP2C9 activators, primary screen, biochemical, luminescence | 96,000 tested, 1.4% active | recombinant CYP2C9, luciferin-H conversion; hits give high values; factor 1 = untreated enzyme, 0 = blocked | activation factor at 5 µM;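 active = activation factor of 2 or more for CYP2C9 at a 5 µM dose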;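 also: 0 = sulfaphenazole-blocked wells and 1 = vehicle-only wells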
CYP2C19 act – human CYP2C19 activators, primary screen, biochemical, luminescence. Cytochrome P450 2C19 (Homo sapiens), P33261. recombinant CYP2C19, luciferin-H EGE luminescence; hits give high values; 0 = fully inhibited enzyme, 1 = untreated enzyme. activation factor at 5 µM. 96,000 tested, under 10 active;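 active = activation factor of at least 2 at 5 µM in the primary screen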;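 also: 0 = wells with 2.5 mM tranylcypromine and 1 = vehicle-only wells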
Target sequence (P33261 whole entry, looked up): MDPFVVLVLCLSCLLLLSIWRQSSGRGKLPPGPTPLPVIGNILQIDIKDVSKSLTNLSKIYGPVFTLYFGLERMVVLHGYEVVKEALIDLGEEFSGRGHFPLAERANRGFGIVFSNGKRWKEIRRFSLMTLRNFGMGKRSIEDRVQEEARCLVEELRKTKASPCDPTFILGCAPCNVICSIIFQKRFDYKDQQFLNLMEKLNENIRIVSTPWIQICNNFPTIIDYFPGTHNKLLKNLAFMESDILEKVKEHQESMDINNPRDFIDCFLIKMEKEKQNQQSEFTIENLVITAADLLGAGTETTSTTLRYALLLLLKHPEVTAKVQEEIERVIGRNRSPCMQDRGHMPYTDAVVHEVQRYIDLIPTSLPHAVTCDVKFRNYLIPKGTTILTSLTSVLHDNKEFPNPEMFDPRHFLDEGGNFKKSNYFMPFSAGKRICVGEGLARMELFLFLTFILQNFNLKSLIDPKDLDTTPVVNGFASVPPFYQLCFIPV
F-actin modifier – modifiers of F-actin cytoskeleton organization, primary screen, imaging, HUVEC, phalloidin staining, high-content imaging | HUVEC TNFa F-actin phalloidin imaging | inhibition, % at 2 µM | 91,000 tested, 0.18% active;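 active = inhibition above the batch mean plus 3 SD and confirmed as a hit by visual image inspection, cut at about 30% in these data, passing the limit was not always enough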
CYP2C9 inh – blockers of cytochrome P450 2C9 activity – biochemical, luminescence, ADME assay, primary screen | 96,000 tested, 20% active | P11712 | CYP2C9 Supersomes, luciferin-H conversion | inhibition, % at 5 µM;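 active = blocking of liver enzyme CYP2C9 beyond about 50% at 5 µM, limit read from the data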
CYP2C19 inh – blockers of cytochrome P450 2C19 activity – biochemical, luminescence, ADME assay, primary screen | P33261 | inhibition, % at 5 µM | CYP2C19 Supersomes, luciferin-H EGE luminescence, 30 min | 96,000 tested, 21% active | AID 778, 2007;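 active = CYP2C19 inhibition above a set limit at 5 µM in the primary screen, cut at about 50% in these data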;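 also: plate controls were negative control wells for no effect and 2.5 mM tranylcypromine positive control for full effect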
E-sel TNF inh – E-selectin induction blockers in HUVEC – imaging, immunofluorescence, high content, primary screen | 120,000 tested, 0.71% active | AID 1246, 2008 | HUVEC TNFa-induced E-selectin immunofluorescence | inhibition, % at 2 µM;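 active = inhibition above the batch mean plus 3 SD, and confirmed as a hit on visual image review, cut at about 43% in these data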;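 also: 0% = TNF-stimulated DMSO wells and 100% = unstimulated control wells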
The depositor's hits bear a star; · = no result given. An excerpt weighted towards active compounds, which were near 22% of everything screened.

SMILES | CYP2C9 activ | CYP2C19 act | F-actin modifier | CYP2C9 inh | CYP2C19 inh | E-sel TNF inh
O=C(CSc1ccc(Cl)cc1)Nc1ccccc1Oc1ccccc1 | · | · | · | · | · | -49
O=[N+]([O-])c1cccc(-c2nc(-c3ccncc3)no2)c1 | 0.5 | 0.1 | 9 | 53* | 95* | 5
COc1cccc(NC(=O)Cn2cnc3sc(C)c(S(=O)(=O)N4CCCCC4)c3c2=O)c1 | 0.3 | 0.8 | -11 | 66* | 18 | 21
Cc1ccnc(NS(=O)(=O)c2ccc(NC(=O)CN3C(=O)CCC3=O)cc2)n1 | · | · | · | · | · | -16
CCn1c(CC(=O)Nc2cccc(OC)c2)nnc1SCC(=O)Nc1nccs1 | 0.7 | 0.9 | -9 | 25 | 10 | -2
O=C(CSc1nnc(-c2ccco2)n1Cc1ccccc1)NCc1ccccc1 | · | · | -14 | · | · | 4
O=P(O)(O)c1ccccc1OCCOCCOc1ccccc1P(=O)(O)O | 1.2 | 1.2 | · | -22 | -20 | -21
CN1CCN(S(=O)(=O)c2ccc3c4c(cccc24)C(=O)N3)CC1 | 1.9 | 0.4 | 2 | -88 | 55* | ·
O=C(Nc1ccc(N2CCOCC2)c(Cl)c1)c1ccco1 | 0.8 | 0.9 | -50 | 22 | 14 | -5
O=C(c1cccs1)N(CC1CCCO1)c1nc(-c2ccccc2)cs1 (stereo not given) | 0.1 | 0 | 5 | 89* | 95* | 32
CC(C)(C#N)N([O-])C=C[N+](=O)C(C)(C)C#N | 1 | 0.9 | 18 | 3 | 12 | ·
CCOC(=O)c1nnn(-c2ccccc2C#N)c1C | 1.7 | 1.2 | · | -70 | -17 | ·
COC(=O)c1sccc1NC(=S)N1CC(C)CC(C)C1 (stereo not given) | 0.3 | 0.2 | -15 | 70* | 83* | ·
CCNC(=O)N(C(=O)NCC)n1c(C)nnc1C | 1.1 | 1.1 | 5 | -9 | -9 | 42
COc1ccc(CCNC(=O)CNS(=O)(=O)c2cccs2)cc1OC | 0.6 | 0.4 | -2 | 42 | 64* | 8
CCOC(=O)CC(=O)NC(CC(=O)OC)c1ccc(Br)cc1 (stereo not given) | · | · | · | · | · | 3
COc1ccc(N(CC(=O)O)S(=O)(=O)c2c(C)n[nH]c2C)cc1 | 1.1 | 1.1 | 9 | -14 | -12 | -12
Cc1cc(C)n(CC(O)CN2c3ccccc3Sc3ccccc32)n1 (stereo not given) | 0.7 | 0.3 | -2 | 33 | 66* | ·
C=C(C)CNC(=S)NNC(=O)CCn1c2ccccc2c2ccccc21 | · | · | · | · | · | 14
COc1cccc(NC(=O)CNC(C)CCC(C)C)c1 (stereo not given) | 0.7 | 0.2 | 6 | 26 | 79* | ·
CC(C)(C)C(=O)/C(=C\c1ccc([N+](=O)[O-])cc1)n1cncn1 | · | · | 5 | · | · | 66*
O=C(Nc1sc2c(c1C(=O)O)CCC2)c1ccccc1 | 0.8 | 0.9 | 2 | 22 | 13 | -4
CCOC(=O)COc1ccc(Br)cc1C1NC(=O)NC(C)=C1C(=O)NCc1ccccc1 (stereo not given) | 0.2 | 1 | 16 | 83* | 0 | 15
CCn1c(=O)cc(OCC(=O)NC2CCCCC2)c2ccccc21 | 1.5 | 0.5 | 14 | -48 | 49 | 10
CCCc1cc(=O)n2[nH]c(NCc3cccs3)nc2n1 | 1 | 0.9 | 4 | 4 | 6 | -2
SMILES | CYP2C9 activ | CYP2C19 act | F-actin modifier | CYP2C9 inh | CYP2C19 inh | E-sel TNF inh
CC(=O)N=C(N)Sc1nc2ccccc2[nH]1 | · | · | 8 | · | · | 10
CC(=O)Nc1ccc(Cc2ccncc2)cc1 | 0.1 | 0 | 0 | 87* | 97* | 1
CCOc1ccc(C(=O)Nc2ccc3c(c2)OCCO3)cc1OC | 0.9 | 0.3 | 18 | 7 | 69* | 10
CCN(CC(=O)NC)S(=O)(=O)c1ccc(Br)cc1 | 1.3 | 0.5 | 2 | -26 | 52* | 6
Cc1ccc(CN(C(=O)c2cc(=O)c3cc(Cl)c(C)cc3o2)C2CCS(=O)(=O)C2)cc1 (stereo not given) | 0.5 | 0.7 | -2 | 46 | 28 | 22
COc1ccc(N2CC(C(=O)NCc3cccnc3)CC2=O)cc1 (stereo not given) | 0.9 | 0.9 | · | 8 | 10 | -8
O=C(O)COc1ccc2c(c1)OCCO2 | 1.1 | 1.1 | 35 | -10 | -7 | 39
CCN(CC)C(=O)Cn1nc(-c2ccccc2O)nc1SCC(=O)Nc1ccc(OC)cc1 | 0.3 | 0.5 | -9 | 69* | 50 | ·
Cc1nnc(NC(=O)CCCN2C(=O)c3ccccc3C2=O)s1 | 0.9 | 0.9 | -15 | 10 | 9 | ·
CCOC(=O)C1=C(C)NC2=C(C(=O)CC(c3ccc(OC)c(OC)c3)C2)C1c1ccc(C)o1 (stereo not given) | 0.4 | 0.8 | 13 | 59* | 19 | 1
Cc1ccc(C)c(NC(=S)NNC(=O)c2sccc2C)c1 | 0.1 | 0.2 | -1 | 89* | 79* | -11
COC(=O)c1ccc(C2C(C(=O)Nc3ccc(C)cc3C)=C(C)Nc3ncnn32)cc1 (stereo not given) | 0.7 | 0.4 | 12 | 25 | 62* | ·
O=[N+]([O-])c1ccc(N(c2ccccc2)c2ccccc2)cc1 | 0.5 | 0.7 | -6 | 51* | 26 | -15
O=C(NNc1ccc([N+](=O)[O-])cc1)c1ccccc1F | · | · | · | · | · | -16
CCOC(=O)C1=C(C)NC(SCC(=O)OC)=C(C#N)C1c1ccc(C(=O)OC)cc1 (stereo not given) | 0 | 0 | 23 | 96* | 97* | ·
CC1CCCC(C)N1C(=O)Cn1c(SCC(=O)NCc2ccc3c(c2)OCO3)nc2ccccc21 (stereo not given) | 0.1 | 0.4 | -9 | 90* | 64* | ·
C/C(=N\NC(=O)CN1CCN(S(=O)(=O)c2ccc(C)cc2)CC1)c1cccnc1 | · | · | · | · | · | 0
O=C(CSc1nc2ccccc2[nH]1)N1CCCCC1 | 0.8 | 0.1 | -3 | 16 | 88* | -16
COC(=O)CCC(=O)Oc1ccc(OC(=O)CCC(=O)OC)cc1 | · | · | · | · | · | 34
COc1ccc(C(=O)N2CCCC(c3nc(-c4cccs4)no3)C2)cc1OC (stereo not given) | 1 | 0.5 | -4 | 4 | 55* | -19
CCCc1[nH]nc2c1C(c1ccc(OC)c(Cn3nnc4ccccc43)c1)C(C#N)=C(N)O2 (stereo not given) | 0.4 | 0.6 | -6 | 62* | 43 | 2
C/C(=N\NC(=O)c1ccccc1O)c1c(O)cc(C)oc1=O | 0.4 | 0.6 | 18 | 62* | 39 | ·
CSC1=C(C#N)C(c2ccc(C)cc2)C2=C(CCCC2=O)N1 (stereo not given) | 0.8 | 0.9 | -17 | 16 | 9 | 11
